Source: the supplement of paper PMC6522484
± gives the standard deviation of the averaged measurements.

Columns and labels:
DLD1 [1] = assay: cell viability (CellTiter-Glo) relative to plate median (fraction of plate median); higher = more viable cells; details: 5 µM; treatment time 24 h; reporter: 7TFP
How it was run: (§1)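 Signals from firefly luciferase or CellTiterGlo readouts were normalised well by well to the plate median using webcellHTS2, additively and with no log transformation. They came from colorectal cancer cell lines stably holding lentiviral TCF/Wnt firefly luciferase reporters (7TFP or TCF4/Wnt), treated with library compounds at a final 5 µM for 24 h. The mean of two independent replicates is given.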

HCT116 = assay: as above; details: 5 µM; treatment time 24 h; reporter: TCF4/Wnt
How it was run: as §1

SW480 [2] = assay: as above; details: 5 µM; treatment time 24 h; reporter: 7TFP
How it was run: as §1

DLD1 [3] = assay: TCF/Wnt firefly luciferase reporter signal relative to plate median (fraction of plate median); higher = higher Wnt reporter signal; details: 5 µM; treatment time 24 h; reporter: 7TFP
How it was run: as §1

SW480 [4] = assay: as above; details: 5 µM; treatment time 24 h; reporter: 7TFP
How it was run: as §1

For `CC1=CCCC(C)=CCC(C)(C)C=CC1` [HUMULENE (alpha)], the cell viability (DLD1 [1]) was 0.978 ± 0.013, the cell viability (HCT116) was 1.01 ± 0.027 and the cell viability (SW480 [2]) was 0.965 ± 0.021. For the same compound, the “TCF/Wnt firefly luciferase reporter signal” value (DLD1 [3]) was 1.04 and the “TCF/Wnt firefly luciferase reporter signal” value (SW480 [4]) was 1.15 ± 0.13.

With `CC(=O)O[C@H]1C[C@@H]2CC[C@@H]3[C@H](CC[C@@]4(C)[C@H]3C[C@H]([N+]3(C)CCCCC3)[C@@H]4OC(C)=O)[C@@]2(C)C[C@@H]1N1CCCCC1` the cell viability (DLD1 [1]) was 0.976 ± 0.077, the cell viability (HCT116) was 1.03 and the cell viability (SW480 [2]) was 1.004 ± 0.0092. The “TCF/Wnt firefly luciferase reporter signal” value (DLD1 [3]) was 1.03 ± 0.1 and the “TCF/Wnt firefly luciferase reporter signal” value (SW480 [4]) was 1.1 ± 0.014.

Compound `Cc1cccc(CN2CCN(C(c3ccccc3)c3ccc(Cl)cc3)CC2)c1` (stereo not given) has a cell viability (DLD1 [1]) of 1.06 ± 0.028, a cell viability (HCT116) of 1.05 ± 0.028 and a cell viability (SW480 [2]) of 0.987 ± 0.0099. The “TCF/Wnt firefly luciferase reporter signal” value (DLD1 [3]) was 1.02 ± 0.038 and the “TCF/Wnt firefly luciferase reporter signal” value (SW480 [4]) was 0.998 ± 0.046.

Compound `O=C(c1ccc(OCCN2CCCCC2)cc1)c1c(-c2ccc(O)cc2)sc2cc(O)ccc12` has a cell viability (DLD1 [1]) of 0.933, a cell viability (HCT116) of 1.01 ± 0.1 and a cell viability (SW480 [2]) of 0.938 ± 0.066. For the same compound, the “TCF/Wnt firefly luciferase reporter signal” value (DLD1 [3]) was 0.879 ± 0.0042 and the “TCF/Wnt firefly luciferase reporter signal” value (SW480 [4]) was 0.926 ± 0.078.

Compound `CCCCCc1c2c(cc(O)c1C(=O)O)OC(=O)c1c(cc(OC)cc1C(=O)CCCC)O2` has a cell viability (DLD1 [1]) of 0.958 ± 0.036, a cell viability (HCT116) of 0.973 ± 0.14 and a cell viability (SW480 [2]) of 1 ± 0.013. For the same compound, the “TCF/Wnt firefly luciferase reporter signal” value (DLD1 [3]) was 0.963 ± 0.034 and the “TCF/Wnt firefly luciferase reporter signal” value (SW480 [4]) was 1.05 ± 0.16.

`O=C(O)c1cccnc1C(=O)O` was tested, and the cell viability (DLD1 [1]) was 1.07 ± 0.021, the cell viability (HCT116) was 1.095 ± 0.0071 and the cell viability (SW480 [2]) was 1.03 ± 0.014. The “TCF/Wnt firefly luciferase reporter signal” value (DLD1 [3]) was 1.04 ± 0.15 and the “TCF/Wnt firefly luciferase reporter signal” value (SW480 [4]) was 1.1 ± 0.085.

`C=CCSCC1Nc2cc(Cl)c(S(N)(=O)=O)cc2S(=O)(=O)N1` (stereo not given) was tested, and the cell viability (DLD1 [1]) was 1.07 ± 0.042, the cell viability (HCT116) was 1.11 ± 0.085 and the cell viability (SW480 [2]) was 1.03 ± 0.021. The “TCF/Wnt firefly luciferase reporter signal” value (DLD1 [3]) was 1.06 ± 0.071 and the “TCF/Wnt firefly luciferase reporter signal” value (SW480 [4]) was 1.02 ± 0.028.

With `CCOC(=O)c1c(C)c(Cl)c(O)c(Cl)c1O` the cell viability (DLD1 [1]) was 0.991 ± 0.042, the cell viability (HCT116) was 0.987 ± 0.013 and the cell viability (SW480 [2]) was 0.9025 ± 0.0078. The “TCF/Wnt firefly luciferase reporter signal” value (DLD1 [3]) was 0.966 ± 0.013 and the “TCF/Wnt firefly luciferase reporter signal” value (SW480 [4]) was 0.994 ± 0.052.

With `Cc1cc(O)c(C)c(O)c1C(=O)O` the cell viability (DLD1 [1]) was 1 ± 0.05, the cell viability (HCT116) was 0.927 ± 0.0085 and the cell viability (SW480 [2]) was 0.996 ± 0.021. The “TCF/Wnt firefly luciferase reporter signal” value (DLD1 [3]) was 0.792 ± 0.36 and the “TCF/Wnt firefly luciferase reporter signal” value (SW480 [4]) was 0.949 ± 0.23.

`CC(C)CCC[C@@H](C)C1CC[C@H]2[C@@H]3CCC4CC(=O)CC[C@]4(C)[C@H]3CC[C@]12C` (stereo not given in full) gave a cell viability (DLD1 [1]) of 0.999 ± 0.016, a cell viability (HCT116) of 1.01 ± 0.031 and a cell viability (SW480 [2]) of 1.02 ± 0.021. For the same compound, the “TCF/Wnt firefly luciferase reporter signal” value (DLD1 [3]) was 0.955 ± 0.045 and the “TCF/Wnt firefly luciferase reporter signal” value (SW480 [4]) was 0.97 ± 0.071.

`COc1cc2oc3cc(OC)c(OC)c(CC=C(C)C)c3c(=O)c2c(OC)c1CC=C(C)C` was tested, and the cell viability (DLD1 [1]) was 1.03 ± 0.028, the cell viability (HCT116) was 1.08 ± 0.13 and the cell viability (SW480 [2]) was 1.035 ± 0.0071. For the same compound, the “TCF/Wnt firefly luciferase reporter signal” value (DLD1 [3]) was 1.23 ± 0.12 and the “TCF/Wnt firefly luciferase reporter signal” value (SW480 [4]) was 1.02 ± 0.06.

`Nc1ncnc2c1ncn2[C@H]1C[C@H](O)[C@@H](CO)O1` gave a cell viability (DLD1 [1]) of 1.07 ± 0.064, a cell viability (HCT116) of 1.06 ± 0.021 and a cell viability (SW480 [2]) of 1.01 ± 0.044. The “TCF/Wnt firefly luciferase reporter signal” value (DLD1 [3]) was 1.05 ± 0.014 and the “TCF/Wnt firefly luciferase reporter signal” value (SW480 [4]) was 1.09 ± 0.064.

For `O=C(O)CCC(=O)Nc1ccc(S(=O)(=O)Nc2nccs2)cc1`, the cell viability (DLD1 [1]) was 0.9765 ± 0.0064, the cell viability (HCT116) was 1.02 ± 0.028 and the cell viability (SW480 [2]) was 1.04 ± 0.035. The “TCF/Wnt firefly luciferase reporter signal” value (DLD1 [3]) was 0.935 ± 0.12 and the “TCF/Wnt firefly luciferase reporter signal” value (SW480 [4]) was 1.03 ± 0.028.

Compound `CC(CN1c2ccccc2Sc2ccccc21)N(C)C` (stereo not given) has a cell viability (DLD1 [1]) of 1.09 ± 0.05, a cell viability (HCT116) of 1.1 ± 0.064 and a cell viability (SW480 [2]) of 1.08 ± 0.014. The “TCF/Wnt firefly luciferase reporter signal” value (DLD1 [3]) was 1.05 ± 0.15 and the “TCF/Wnt firefly luciferase reporter signal” value (SW480 [4]) was 1.115 ± 0.0071.

In the case of `Nc1nc2[nH]cnc2c(=S)[nH]1`, the cell viability (DLD1 [1]) is reported as 0.706 ± 0.016, the cell viability (HCT116) is reported as 0.761 ± 0.037 and the cell viability (SW480 [2]) is reported as 0.828 ± 0.11. The “TCF/Wnt firefly luciferase reporter signal” value (DLD1 [3]) was 0.752 ± 0.033 and the “TCF/Wnt firefly luciferase reporter signal” value (SW480 [4]) was 0.799 ± 0.025.
